Sampled rows, rich in hits. Any-hit rate of the full collection: about 18%.
GCN5L2 inh: blocks human GCN5L2 histone acetyltransferase; GCN5L2 HAT assay, ThioGlo1 CoA-SH fluorescence; Potency, µM (doses to about 58.9 µM), usual class: inhibitors; 390,000 compounds, 0.21% hits; AID 504327
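Fluorescence readout, Ex340nm/Em540nm: ThioGlo1 (50uM final) reacts with free CoA thiol released as 20nM GCN5L2 acetylates H3(1-25) peptide (75uM) using acetyl-CoA (70uM). Compound and enzyme sat 15 min beforehand; 20 min room-temperature reaction.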
TDP1 cell noCPT: qHTS for Inhibitors of human tyrosyl-DNA phosphodiesterase 1 (TDP1): qHTS in cells in absence of CPT | AID 686978, 2013 | 420,000 compounds, 15% hits | DT40 Tdp1-/- hTDP1 cells, no CPT, ATP luminescence, 48 h | Potency, µM (series often up to 46.2 µM), actives largely listed as inhibitors; further: nearly all actives have a fitted effect of over 55% in size
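A cellular qHTS used chicken DT40 cells lacking endogenous Tdp1 but carrying stably transfected human TDP1. Compounds were applied without camptothecin, and cell growth kinetics were judged by ATP-dependent luminescence after ≥48 hr.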
TDP1 cell CPT: DT40-hTDP1 cell growth loss with CPT; Potency, µM (highest dose often 46.2 µM), most hits filed as inhibitors; 420,000 compounds, 12% hits; AID 686979; chicken DT40 Tdp1-/-;hTDP1 cells + 20 nM CPT, ATP luminescence, 48 h; further: nearly all actives have a fitted effect of over 55% in size
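Chicken DT40 Tdp1-/- cells complemented with human TDP1, 400 cells/well, exposed to compounds plus 20 nM camptothecin for at least 48 h at 37 C; viability read as ATP content by CellTiter-Glo luminescence.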
TDP1 inh: TDP1 (human) enzyme inhibition | Potency, µM (series often up to 130 µM), actives largely listed as inhibitors | recombinant TDP1, AlphaScreen DNA substrate cleavage | Q9NUW8 | 350,000 compounds, 0.28% hits | AID 485290; further: nearly all actives have a fitted effect of over 40% in size
Target sequence (Q9NUW8 whole entry, looked up): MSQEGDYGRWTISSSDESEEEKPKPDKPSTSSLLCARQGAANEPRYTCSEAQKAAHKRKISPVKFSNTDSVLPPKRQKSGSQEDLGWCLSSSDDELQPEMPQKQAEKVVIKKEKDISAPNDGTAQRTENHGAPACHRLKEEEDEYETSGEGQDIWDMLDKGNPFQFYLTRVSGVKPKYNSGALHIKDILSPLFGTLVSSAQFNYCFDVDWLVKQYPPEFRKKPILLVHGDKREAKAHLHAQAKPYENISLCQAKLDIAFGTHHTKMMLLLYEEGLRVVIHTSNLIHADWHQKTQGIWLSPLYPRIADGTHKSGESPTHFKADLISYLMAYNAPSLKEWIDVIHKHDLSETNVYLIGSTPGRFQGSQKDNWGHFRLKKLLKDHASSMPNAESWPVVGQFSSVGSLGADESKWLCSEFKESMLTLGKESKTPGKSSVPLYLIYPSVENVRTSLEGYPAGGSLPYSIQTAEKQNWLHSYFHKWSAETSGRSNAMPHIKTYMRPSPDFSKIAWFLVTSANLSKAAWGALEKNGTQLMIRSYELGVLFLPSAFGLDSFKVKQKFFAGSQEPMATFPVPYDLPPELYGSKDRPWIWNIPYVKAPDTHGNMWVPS
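Steps: enzyme plus compound, 15 min RT; add biotin/phosphotyrosine-FITC oligonucleotide (15 nM final), react 5 min; add donor/acceptor beads (10 ug/ml final), 10 min; read AlphaScreen. Tdp1 at 1 nM final.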
PLK1 PBD inh: blocks phosphopeptide binding to human PLK1 polo-box domain. Plk1 PBD binding of FITC phosphopeptide, fluorescence polarization. Potency, µM, hits mostly inhibitors. 360,000 compounds, 2.8% hits; further: series mostly up to about 57 µM; nearly all actives have a fitted effect of over 65% in size
VDR inhibitor: inhibitors of human vitamin D receptor | VDR-SRC2-3 peptide fluorescence polarization, 2 h | Potency, µM, most hits filed as inhibitors | 400,000 compounds, 0.93% hits
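VDR–SRC2-3 interaction, FP format. Cmpds 23 nl via pintool, brief spin, 2 h ambient incubation.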
Hits are given with their value; n = inactive; u = inconclusive; x = not tested or not shown; [ ] = remark or other dose. The call rests on the fitted dose curve; in most records, active means well fitted curve in the direction sought with a large enough effect; inconclusive means small, poorly fitted or top-dose-only effect, or another doubt; inactive means no such curve, though single readings can be large; an effect the other way counts as inactive or inconclusive.

SMILES	GCN5L2 inh	TDP1 cell noCPT	TDP1 cell CPT	TDP1 inh	PLK1 PBD inh	VDR inhibitor
COc1cccc(C(NC(=O)C2CCN(CCCOc3ccccc3)CC2)c2ccccn2)c1 (stereo not drawn)	x	n	u	x	n	x
C=CCc1ccccc1OCc1nc2ccccc2n1CC	n	23µM	u	n	x	n
COc1ccc(OC)c(NC(=O)CSc2cn(CC(=O)N3CCOCC3)c3ccccc23)c1	n	u	u	n	x	n
CCc1csc(CCNC(=O)C2CCC(=O)N(Cc3cccc(C(F)(F)F)c3)C2)n1 (stereo not drawn)	n	n	n	n	n	n
CCc1ccc(CN(C)C(=O)c2cc(S(=O)(=O)N3CCOCC3)ccc2N2CCCC2)cc1	n	u	u	x	n	n
CCCn1c(=O)c2sccc2n2c(CCCC(=O)N3CCN(c4cccc(Cl)c4)CC3)nnc12	n	12µM	u	n	x	n
Cc1c(Cl)cccc1NC(=O)CSc1ncnc2c1cnn2CCc1ccccc1	n	u	n	n	n	n
COc1ccc(C(=O)Nc2ccccc2C(=O)NCc2cccnc2)cc1	n	u	14.6µM	n	n	n
Clc1ccc(-[n+]2c(-c3cccc(Br)c3)[nH]c3nc4ccccc4nc32)cc1	n	25.9µM	u	n	n	n
Cc1ccccc1C(=O)NNC(=O)C1CC(=O)N(c2ccc3c(c2)OCCO3)C1 (stereo not drawn)	n	n	n	n	n	n
O=C(CSc1n[nH]c(=O)[nH]c1=O)c1cccc([N+](=O)[O-])c1	n	n	n	n	n	n
Cc1ccc2c(/C=C/c3ccc(N(C)C)cc3)ccnc2c1	x	u	11µM	x	x	x
CCCCC#Cc1nc(N)c2ncn([C@@H]3O[C@H](C(=O)NCC)[C@@H](O)[C@H]3O)c2n1	x	x	x	n	x	x
CC1=C(C(=O)N(C(C)C)C(C)C)CC(CC(=O)NC(c2ccccc2)c2ccccc2)C(=O)N1CCCN1CCCC1=O (stereo not drawn)	x	n	n	x	n	x
C=CCn1c(=NC(=O)c2cccs2)sc2cccc(OC)c21	u	16µM	u	x	n	n
N#CC(C#N)=C1C=C2C=C(N3CCOCC3)CCC2CC1 (stereo not drawn)	n	u	n	n	n	71µM
CC1=CCC2C(=O)N(c3ccc(C(=O)N4CCCCCC4)cc3)C(=O)C2C1 (stereo not drawn)	n[0.501 µM]	u	u	n	16.8µM	n
CCOc1ccc(NC(=O)c2nc(S(=O)(=O)Cc3ccccc3C)ncc2Cl)cc1	x	0.71µM	1µM	x	x	x
CCOc1ccccc1CNC(=O)c1cc2n(n1)CCCN(Cc1ccc(C)cc1)C2=O	n	15µM	16µM	n	x	n
CC(=O)Nc1ccc(S(=O)(=O)NC2(C(F)(F)F)C(=O)Nc3c2c(=O)[nH]c(=O)n3-c2ccc(C)c(C)c2)cc1 (stereo not drawn)	n	n	n	n	x	n
CC(C)(C)OC(=O)N1CCC(c2c(C(=O)N3CCN(C(=O)c4ccco4)CC3)cnn2-c2ccccc2)CC1	n	n	n	n	x	n
COC(=O)C1=C(C(=O)OC)[C@]2([C@H]3CC=CCN[C@@H](Cc4ccccc4)C(=O)N3Cc3ccccc3)C=C[C@H]1O2	x	15µM	18µM	x	n	n
COc1ccc(/C=C2\Sc3ccc(C(=O)NCCN4CCCCCC4)cc3N(C)C2=O)cc1	n	23µM	u	n	n	n
NS(=O)(=O)c1cccc(C(=O)N2CCCc3ccccc32)c1	x	n	n	x	n	x
COC(=O)C1=C(C)N(CC2CC2)C(=O)N[C@H]1c1ccc(Br)cc1	n	u	23.1µM	n	n	n
SMILES	GCN5L2 inh	TDP1 cell noCPT	TDP1 cell CPT	TDP1 inh	PLK1 PBD inh	VDR inhibitor
COc1cccc(C2C(C(=O)c3ccc(C)o3)=C(O)C(=O)N2c2cc(C)on2)c1 (stereo not drawn)	n	u	23µM	n	n	u
COc1ccccc1N1CCN(Cc2cc(Br)c(O)c3ncccc23)CC1	n	9.2µM	6.5µM	n	u	n
Cc1ccc(NS(=O)(=O)c2ccc(Cl)c(C(=O)Nc3cccc(C(=O)O)c3)c2)cc1	n	n	n	x	n	n
COCCCNC(=O)c1nc2ccccc2c(=O)n1NC(=O)Nc1c(Cl)cccc1Cl	n	n	n	x	n	n
CC(=O)Nc1cc(-c2ccccc2)cn2c(-c3ccc(F)cc3)cnc12	x	u	u	x	n	x
CC(C)c1ccc(/C=C/C(=O)n2nnc3ccccc32)cc1	x	u	16µM	n	n	u
CCSc1ncc(Cl)c(C(=O)N(Cc2ccc(N(C)C)cc2)Cc2ccco2)n1	n	21µM	u	n	x	n
COc1ccc(CC(=O)N(C)Cc2ccc(C(C)(C)C)cc2)cc1S(=O)(=O)N1CCOCC1	n	29µM	21µM	n	n	n
O=C1CC(c2ccc(Cl)cc2)Oc2ccc(Cl)cc21 (stereo not drawn)	x	u	u	x	n	u
CC1(C(=O)NS(=O)(=O)c2ccc(F)cc2F)CCN1C(=O)CC1CCCCC1 (stereo not drawn)	x	n	n	x	n	x
COc1ccc(CCC(=O)NCc2nc3cccnc3n2Cc2cccc(OC)c2)cc1	n	u	u	n	x	n

Screening results deposited in PubChem by National Center for Advancing Translational Sciences (NCATS).
